# From PubChem BioAssay (NCI)
# Compounds without any hit were thinned out: in the full panel of roughly 79,000, 15% have a hit. Values without a mark were called inactive. Calls of active or inactive are those of the source. Rule as the data show it: active = growth inhibition above about 70%; inactive = the rest.
# What was measured:
# [1] = NCI Yeast Anticancer Drug Screen. Data for the wt2 strain (AID 169);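 also: 0% = growth of vehicle-treated yeast cultures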; details: S. cerevisiae wt2 strain growth inhibition, stronger effect = higher value
# Procedure, shortened: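 Compound exposure of yeast; growth compared with vehicle controls; inhibition reported.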
# [2] = NCI Yeast Anticancer Drug Screen. Data for the mlh1 strain (AID 171);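 also: 0% = growth of vehicle-treated control cultures of the same strain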; details: S. cerevisiae mlh1 strain growth inhibition, stronger effect = higher value
# Procedure, shortened: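 Compounds are applied to a genetically altered yeast strain, and its growth is compared with that of vehicle-treated cultures to give percent inhibition.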
# [3] = NCI Yeast Anticancer Drug Screen. Data for the sgs1 strain (AID 173);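 also: 0% = growth of vehicle-only control cultures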; details: S. cerevisiae sgs1 mutant, stronger effect = higher value
# Procedure, shortened: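 Compounds applied to genetically altered yeast; growth compared with vehicle-treated cultures to give % inhibition.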
# [4] = NCI Yeast Anticancer Drug Screen. Data for the mlh1 rad18 strain (AID 175); details: S. cerevisiae mlh1 rad18 strain growth inhibition, stronger effect = higher value
# Procedure, shortened: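 Cells of a genetically altered yeast strain, deficient in DNA damage repair, were treated with compound. Their growth was then compared with that of vehicle-treated cultures to give inhibition.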
# [5] = NCI Yeast Anticancer Drug Screen. Data for the rad18 strain (AID 177); details: S. cerevisiae rad18 mutant growth inhibition, stronger effect = higher value
# Procedure, shortened: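 Compounds are applied to a repair-deficient yeast strain, and growth is compared with that of vehicle-treated cultures to give percent inhibition.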
# [6] = NCI Yeast Anticancer Drug Screen. Data for the rad52 strain (AID 147);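 also: 0% = growth of vehicle-treated control cultures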; details: S. cerevisiae rad52 mutant growth inhibition, stronger effect = higher value
# Procedure, shortened: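 DNA repair-defective yeast; compound exposure; growth scored against vehicle controls.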
# [7] = NCI Yeast Anticancer Drug Screen. Data for the wt1 strain (AID 149);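 also: 0% = growth of vehicle-treated wt1 cultures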; details: S. cerevisiae wt1 strain (SPY 50644) growth inhibition, stronger effect = higher value
# Procedure, shortened: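 Growth inhibition read against vehicle controls after compound exposure of the wt1 yeast strain.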
# [8] = NCI Yeast Anticancer Drug Screen. Data for the rad50EPP+ strain (AID 151);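 also: 0% = growth of vehicle-treated control cultures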; details: S. cerevisiae rad50 mutant strain, stronger effect = higher value
# Procedure, shortened: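 rad50EPP+ yeast treated with test compounds. Readout: growth vs vehicle control.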
# [9] = NCI Yeast Anticancer Drug Screen. Data for the mgt1 strain (AID 153); details: S. cerevisiae mgt1 mutant growth inhibition, stronger effect = higher value
# Procedure, shortened: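 Growth inhibition relative to vehicle controls was scored for the mgt1 yeast strain after compound exposure.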
# [10] = NCI Yeast Anticancer Drug Screen. Data for the rad50 strain (AID 155);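 also: 0% = growth of vehicle-only cultures of the same strain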; details: S. cerevisiae rad50 strain growth inhibition, stronger effect = higher value
# Procedure, shortened: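 Readout: growth inhibition relative to vehicle-treated cultures. Compound exposure was carried out in a genetically defined yeast strain deficient in DNA damage repair.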
# [11] = NCI Yeast Anticancer Drug Screen. Data for the mec2-1 strain (AID 157); details: S. cerevisiae mec2-1 strain, stronger effect = higher value
# Procedure, shortened: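 Growth inhibition is read against vehicle-treated controls after compound exposure of the mec2-1 yeast strain, which is defective in DNA damage repair or cell cycle control.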
# [12] = NCI Yeast Anticancer Drug Screen. Data for the rad14 strain (AID 159);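 also: 0% = growth of vehicle-treated control cultures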; details: S. cerevisiae rad14 strain growth inhibition, stronger effect = higher value
# Procedure, shortened: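 Growth inhibition vs vehicle controls; genetically altered yeast strain (DNA damage repair defect) treated with test compounds.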
# [13] = NCI Yeast Anticancer Drug Screen. Data for the sgs1 mgt1 strain (AID 161);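 also: 0% = growth of cultures given vehicle only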; details: S. cerevisiae sgs1 mgt1 strain, stronger effect = higher value
# Procedure, shortened: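 Percent growth inhibition was derived by comparing compound-exposed mutant yeast with vehicle-exposed cultures. The strain carries alterations in DNA damage repair.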
# [14] = NCI Yeast Anticancer Drug Screen. Data for the CLN2oe strain (AID 163);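 also: 0% = growth of vehicle-only control cultures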; details: S. cerevisiae CLN2oe strain, stronger effect = higher value
# Procedure, shortened: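 Compound-treated yeast; growth vs vehicle ctrl = % inhibition. Genetically altered strain (cell-cycle control).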
# [15] = NCI Yeast Anticancer Drug Screen. Data for the cln2 rad14 strain (AID 165);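 also: 0% = growth equal to vehicle treated cultures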; details: S. cerevisiae cln2 rad14 strain, stronger effect = higher value
# Procedure, shortened: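 Growth inhibition, relative to vehicle-treated controls, is the read-out. The test organism is a yeast strain with defined genetic alterations, cln2 rad14.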
# [16] = NCI Yeast Anticancer Drug Screen. Data for the bub3 strain (AID 167); details: S. cerevisiae bub3 mutant strain, stronger effect = higher value
# Procedure, shortened: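 Readout: yeast growth inhibition, expressed relative to vehicle-only wells. The test organism is a mutant strain from a panel with lesions in DNA repair or checkpoint genes.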
# [17] = at 5.0 µM (retest, dose inferred, filed as 0.5)
# [18] = at 50.0 µM (retest, dose inferred, filed as 5.0)
smiles,measurement,setting,value
COC1/C=C\C=C(/C)C(=O)NC2=CC(=O)C(=O)C(=C2O)CC(C)CC(OC)C(O)C(C)/C=C(\C)C1OC(N)=O (stereo unspecified),growth inhibition,[1]; at 1.2 µM,6%
same,growth inhibition,[1]; at 3.7 µM,7%
same,growth inhibition,[1]; at 11.0 µM,89% (active)
same,growth inhibition,[1]; at 33.0 µM,96% (active)
same,growth inhibition,[1]; at 100.0 µM,96% (active)
same,growth inhibition,[2]; at 1.2 µM,-5%
same,growth inhibition,[2]; at 3.7 µM,11%
same,growth inhibition,[2]; at 11.0 µM,89% (active)
same,growth inhibition,[2]; at 33.0 µM,94% (active)
same,growth inhibition,[2]; at 100.0 µM,94% (active)
same,growth inhibition,[3]; at 1.2 µM,28%
same,growth inhibition,[3]; at 3.7 µM,36%
same,growth inhibition,[3]; at 11.0 µM,91% (active)
same,growth inhibition,[3]; at 33.0 µM,96% (active)
same,growth inhibition,[3]; at 100.0 µM,95% (active)
same,growth inhibition,[4]; [17],33%
same,growth inhibition,[4]; [18],92% (active)
same,growth inhibition,[4]; at 50.0 µM,83.2% (active)
same,growth inhibition,[5]; at 1.2 µM,12%
same,growth inhibition,[5]; at 3.7 µM,3%
same,growth inhibition,[5]; at 11.0 µM,91% (active)
same,growth inhibition,[5]; at 33.0 µM,96% (active)
same,growth inhibition,[5]; at 100.0 µM,95% (active)
CC1=C(C)C(=O)C2=C(OCCO2)C1=O,growth inhibition,[6]; at 1.2 µM,-6%
same,growth inhibition,[6]; at 3.7 µM,-8%
same,growth inhibition,[6]; at 11.0 µM,1%
same,growth inhibition,[6]; at 33.0 µM,23%
same,growth inhibition,[6]; at 100.0 µM,82% (active)
same,growth inhibition,[7]; at 1.2 µM,-4%
same,growth inhibition,[7]; at 3.7 µM,-5%
same,growth inhibition,[7]; at 11.0 µM,-5%
same,growth inhibition,[7]; at 33.0 µM,-4%
same,growth inhibition,[7]; at 100.0 µM,17%
same,growth inhibition,[8]; at 1.2 µM,-3%
same,growth inhibition,[8]; at 3.7 µM,-3%
same,growth inhibition,[8]; at 11.0 µM,5%
same,growth inhibition,[8]; at 33.0 µM,10%
same,growth inhibition,[8]; at 100.0 µM,46%
same,growth inhibition,[9]; at 1.2 µM,-8%
same,growth inhibition,[9]; at 3.7 µM,-2%
same,growth inhibition,[9]; at 11.0 µM,-2%
same,growth inhibition,[9]; at 33.0 µM,3%
same,growth inhibition,[9]; at 100.0 µM,43%
same,growth inhibition,[10]; at 1.2 µM,-3%
same,growth inhibition,[10]; at 3.7 µM,0%
same,growth inhibition,[10]; [17],-23%
same,growth inhibition,[10]; at 11.0 µM,7%
same,growth inhibition,[10]; at 33.0 µM,33%
same,growth inhibition,[10]; [18],87% (active)
same,growth inhibition,[10]; at 50.0 µM,1%
same,growth inhibition,[10]; at 100.0 µM,88% (active)
same,growth inhibition,[11]; at 1.2 µM,-3%
same,growth inhibition,[11]; at 3.7 µM,-3%
same,growth inhibition,[11]; [17],-8%
same,growth inhibition,[11]; at 11.0 µM,-5%
same,growth inhibition,[11]; at 33.0 µM,-1%
same,growth inhibition,[11]; [18],24%
same,growth inhibition,[11]; at 50.0 µM,-3.25%
same,growth inhibition,[11]; at 100.0 µM,20%
same,growth inhibition,[12]; at 1.2 µM,-1%
same,growth inhibition,[12]; at 3.7 µM,-1%
same,growth inhibition,[12]; at 11.0 µM,4%
same,growth inhibition,[12]; at 33.0 µM,17%
same,growth inhibition,[12]; at 100.0 µM,71% (active)
same,growth inhibition,[13]; [17],-10%
same,growth inhibition,[13]; [18],21%
same,growth inhibition,[13]; at 50.0 µM,29.8%
same,growth inhibition,[14]; at 1.2 µM,0%
same,growth inhibition,[14]; at 3.7 µM,-4%
same,growth inhibition,[14]; at 11.0 µM,3%
same,growth inhibition,[14]; at 33.0 µM,15%
same,growth inhibition,[14]; at 100.0 µM,27%
same,growth inhibition,[15]; [17],3%
same,growth inhibition,[15]; [18],29%
same,growth inhibition,[15]; at 50.0 µM,3.35%
same,growth inhibition,[16]; at 1.2 µM,0%
same,growth inhibition,[16]; at 3.7 µM,2%
same,growth inhibition,[16]; [17],-22%
same,growth inhibition,[16]; at 11.0 µM,9%
same,growth inhibition,[16]; at 33.0 µM,18%
same,growth inhibition,[16]; [18],35%
same,growth inhibition,[16]; at 50.0 µM,59.4%
same,growth inhibition,[16]; at 100.0 µM,48%
same,growth inhibition,[1]; at 1.2 µM,-9%
same,growth inhibition,[1]; at 3.7 µM,-12%
same,growth inhibition,[1]; at 11.0 µM,-2%
same,growth inhibition,[1]; at 33.0 µM,-13%
same,growth inhibition,[1]; at 100.0 µM,-5%
same,growth inhibition,[2]; at 1.2 µM,-4%
same,growth inhibition,[2]; at 3.7 µM,-3%
same,growth inhibition,[2]; at 11.0 µM,3%
same,growth inhibition,[2]; at 33.0 µM,14%
same,growth inhibition,[2]; at 100.0 µM,54%
same,growth inhibition,[3]; at 1.2 µM,-22%
same,growth inhibition,[3]; at 3.7 µM,23%
same,growth inhibition,[3]; at 11.0 µM,-14%
same,growth inhibition,[3]; at 33.0 µM,26%
same,growth inhibition,[3]; at 100.0 µM,88% (active)
same,growth inhibition,[4]; [17],4%
same,growth inhibition,[4]; [18],50%
same,growth inhibition,[4]; at 50.0 µM,26%
same,growth inhibition,[5]; at 1.2 µM,-5%
same,growth inhibition,[5]; at 3.7 µM,-5%
same,growth inhibition,[5]; at 11.0 µM,-4%
same,growth inhibition,[5]; at 33.0 µM,6%
same,growth inhibition,[5]; at 100.0 µM,54%
